Source: PubChem
APOBEC3A inh: inhibitors of human APOBEC3A DNA deaminase. 330,000 tested, 0.41% active. P31941. inhibition, % at 20 µM. recombinant A3A, FAM/TAMRA ssDNA deamination fluorescence;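 active = at least 40% inhibition at 20 µM here, with at most 30% in a related deaminase screen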;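 also: plate controls were A3A with DMSO for no effect and wells lacking A3A enzyme for full effect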
Target sequence (P31941 whole entry, looked up): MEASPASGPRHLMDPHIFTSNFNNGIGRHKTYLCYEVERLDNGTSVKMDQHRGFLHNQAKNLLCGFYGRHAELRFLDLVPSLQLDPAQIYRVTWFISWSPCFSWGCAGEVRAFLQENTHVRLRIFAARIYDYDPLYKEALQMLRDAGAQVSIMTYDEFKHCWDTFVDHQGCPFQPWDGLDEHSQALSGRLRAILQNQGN
rCAG RNA binder: molecules binding r(CAG) RNA repeats | r(CAG) RNA repeat, TO-PRO-1 dye displacement fluorescence | inhibition, % at 3 µM | 370,000 tested, 1.3% active | AID 651821;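 active = inhibition above the plate cutoff, the mean of all test compounds on that plate plus 3 SD, cut at about 35% in these data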;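 also: 0% = DMSO alone and 100% = 100 µM mitoxantrone as full dye displacement; higher means more dye released from RNA so lower well fluorescence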
aDG glyco up: increases alpha dystroglycan glycosylation; 360,000 tested, 0.22% active; Pro5-aDG cells, alpha-DG glycosylation AlphaScreen (IIH6); 0% Pro5, 100% B10-LARGE cell signal; activation, % at 10 µM;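 active = activation of at least 8% versus controls, or a plate z-score of at least 8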;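 also: Pro5 are CHO cells carrying HIG-tagged alpha-DG that lacks glycosylation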
ALR inh: inhibitors of human sulfhydryl oxidase ALR; P55789; purified ALR, DTT oxidation, H2O2 HRP-luminol luminescence; inhibition, % (concentration not given with the values); 290,000 tested, 3.8% active;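 active = mean replicate inhibition above about 79%, with every replicate also reaching it, limit read from the data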
PHOSPHO1 inh: PHOSPHO1 (human) inhibition. recombinant PHOSPHO1, absorbance phosphatase assay. inhibition, % at 13.3 µM. 290,000 tested, 1.1% active; in the data active = inhibition above about 60%
APOBEC3G inh: blocks human APOBEC3G single-stranded DNA deamination; inhibition, % at 20 µM; recombinant A3G, ssDNA deamination FAM/TAMRA fluorescence; AID 493012; Q9HC16; 330,000 tested, 0.28% active;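 active = inhibition of at least 40% at 20 µM, with no more than 30% in the related APOBEC3A deaminase screen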;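 also: plate controls were DMSO wells with A3G for no effect and wells lacking A3G enzyme for full effect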
Target sequence (Q9HC16 whole entry, looked up): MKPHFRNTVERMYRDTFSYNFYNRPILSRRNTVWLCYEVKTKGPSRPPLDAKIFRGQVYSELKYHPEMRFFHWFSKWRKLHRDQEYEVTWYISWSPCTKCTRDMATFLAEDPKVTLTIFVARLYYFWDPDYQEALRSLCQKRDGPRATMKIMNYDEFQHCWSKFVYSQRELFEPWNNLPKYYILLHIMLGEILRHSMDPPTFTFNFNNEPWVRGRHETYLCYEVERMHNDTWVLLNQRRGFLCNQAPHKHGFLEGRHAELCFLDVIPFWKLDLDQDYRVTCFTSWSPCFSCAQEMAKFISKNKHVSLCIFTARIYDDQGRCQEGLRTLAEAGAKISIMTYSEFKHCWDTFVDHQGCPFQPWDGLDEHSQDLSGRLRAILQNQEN
APOBEC3A confirm: confirmation of human APOBEC3A DNA deaminase inhibitors. inhibition, % at 20 µM. AID 493151. recombinant A3A, ssDNA deaminase UDG fluorescence assay. 1,400 tested, 63% active. shares compounds with APOBEC3A inh;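 active = inhibition reaching a set limit, 80% of the first screen's cutoff, at 20 µM in any replicate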;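 also: plate controls were DMSO wells with A3A for no effect and wells lacking A3A enzyme for full effect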
UDG ctr A3A: counter-screen for APOBEC3A inhibitors: UDG | shares compounds with APOBEC3A inh | 1,000 tested, under 10 active | AID 504714 | inhibition, % at 20 µM | UDG counterscreen, FAM/TAMRA uracil oligo fluorescence; call rule not given here
* hit, by the source's call; x = not tested or not shown. In the library only some 5.4% were active in any assay of this set; here they are far more common.

SMILES | APOBEC3A inh | rCAG RNA binder | aDG glyco up | ALR inh | PHOSPHO1 inh | APOBEC3G inh | APOBEC3A confirm | UDG ctr A3A
CCN1CCN(c2ccc(S(=O)(=O)N3CCCCC3)cc2NC(=O)COc2ccc(F)cc2Cl)CC1 | 56* | -4 | 0 | -3 | 24 | 11 | 53* | -4
CCc1ccc(NC(=O)Cn2cnc3c(=O)n(C)c(=O)n(C)c32)cc1 | 69 | -1 | 0 | x | 0 | 34 | x | x
COC(=O)c1cc(=O)nc2sc(-c3cccs3)nn12 | 2 | 1 | 0 | 1 | 9 | -11 | x | x
O=C(/C=C(\Nc1ccc(Cl)c(C(F)(F)F)c1)c1ccccc1)c1ccccc1 | x | 3 | x | x | x | x | x | x
Cc1ccc(-n2ccnc(SCC(=O)NC3CCCC3)c2=O)cc1Cl | -3 | 2 | 0 | x | x | 2 | x | x
O=C(Cc1ccc(S(=O)(=O)N2CCOCC2)s1)Nc1nc2c(s1)CCCC2 | 78* | 34 | 0 | -9 | 94* | 19 | 73* | 1
CCCCNS(=O)(=O)/C=C/c1cc(C)ccc1CNC(=O)OC(C)(C)C | x | -3 | x | x | x | x | x | x
Fc1ccc(-c2nc3ccncc3[nH]2)cc1 | -1 | 5 | 0 | 2 | 28 | -4 | x | x
CN(C)c1ccc(O)c2c1CC1CC3C(N(C)C)C(=O)C(C(N)=O)=C(O)[C@@]3(O)C(=O)C1=C2O (some centres not stated) | 40* | 8 | 0 | x | x | -3 | -1 | -3
C=CCN1/C(=C2/SC(=S)N(C)C2=O)Sc2ccccc21 | 96* | x | x | -16 | 19 | 23 | 64* | x
COc1ccc(C(=O)NC(Nc2ccc(C)cc2)C(Cl)(Cl)Cl)cc1 (configuration not stated) | -1 | 1 | 5 | 46 | 12 | -6 | x | x
CC[N+]1=CN(c2ccccc2)C(C)=CC1(C)C | 61* | 2 | 0 | 10 | -6 | 24 | 28 | x
O=S1(=O)c2ccc(Br)cc2OC[C@@H](Cc2ccccc2)N1Cc1cn(CC2CCCCC2)nn1 | x | 3 | x | x | x | x | x | x
Cc1ccc(S(=O)(=O)N2CCC(C(=O)Nc3ccc(N4CCOCC4)cc3)CC2)cc1C | 43* | -1 | 0 | x | x | 4 | 11 | x
COC(=O)c1cc(C(=O)OCC(=O)N2c3ccccc3NC(=O)C2(C)C)cc([N+](=O)[O-])c1 | 97* | x | 1 | -5 | -24 | -6 | -3 | -1
CCC[N+]1(CC#CC2(O)CCCCC2)CCOCC1 | 74* | -1 | -1 | -1 | 2 | 16 | 82* | 3
Cc1cc(SCC(=O)N2c3ccccc3NC(=O)CC2C)nc2ccccc12 (configuration not stated) | x | 3 | 0 | x | x | x | x | x
Cn1ccsc1=NC(=O)c1ccc(=O)[nH]c1 | 59* | -2 | 0 | 10 | 28 | 18 | 4 | x
Nc1ccc(-c2ccc(N)c(C(=O)O)c2)cc1C(=O)O | 48* | -1 | 0 | 83* | 25 | 12 | 37* | 1
CCOc1cc2c3c(c1)C(C)=CC(C)(C)N3C(=O)C2=O | 5 | -2 | 0 | 1 | 37 | -6 | x | x
CN(C[C@H](Cc1ccccc1)N(C[C@H](Cc1ccccc1)N(CCC(C)(C)C)N=O)N=O)N=O | 98* | 0 | 0 | x | 26 | -6 | -3 | -2
CC(=O)c1ccc(S(=O)(=O)N2Cc3ccccc3CC2C(=O)O)cc1 (configuration not stated) | 56* | 12 | 0 | 13 | 16 | 19 | 56* | 2
CCOC(=O)C1=C(C(=O)OCC)C2N(Cc3ccc(C(F)(F)F)cc3)c3ccccc3[C@@]23C[C@@H](C(=O)OC)N(S(=O)(=O)c2ccccc2C)C3=N1 (some centres not stated) | x | 12 | x | x | x | x | x | x
COc1ccc(-c2nc(SCC(=O)N(CC(C)C)c3c(N)n(Cc4ccccc4)c(=O)[nH]c3=O)n[nH]2)cc1 | 2 | 0 | 0 | -8 | x | -9 | x | x
Cc1cccc(C)c1NC(=O)CSc1nc2ccccc2c(=O)[nH]1 | -1 | 2 | 0 | -1 | -15 | -9 | x | x
SMILES | APOBEC3A inh | rCAG RNA binder | aDG glyco up | ALR inh | PHOSPHO1 inh | APOBEC3G inh | APOBEC3A confirm | UDG ctr A3A
CCCC1=[N+](CC)CCn2c(C)ccc21 | 60* | -3 | 0 | -4 | 37 | 20 | 76* | 0
COc1ccc(NC(C)=O)cc1NC(=O)CSc1nnc(-c2cccnc2)n1C | -5 | -2 | 0 | -17 | 14 | -2 | x | x
O=c1oc(-c2ccccc2NS(=O)(=O)c2ccccc2)nc2ccccc12 | 50* | 29 | 0 | 2 | 12 | -1 | -2 | -3
Cc1ccccc1S(=O)(=O)N1CC(C(=O)O)=CC[C@H]1c1ccc(Cl)cc1 | -1 | 22 | 0 | 4 | x | -6 | x | x
O=C(NCCc1ccccc1)c1ccc2c(c1)OCCCO2 | 42* | 1 | 0 | -3 | 30 | 6 | 51* | 2
CCn1c(Cc2cccs2)nnc1SCC(=O)Nc1ccc(Cl)cc1C | x | 0 | x | x | x | x | x | x
O=C1CN(C(=O)CSc2nncs2)c2ccccc2N1 | 44* | -1 | 0 | x | 32 | -3 | -5 | -3
COCCNC(=O)C1(C)CCCN(Cc2c(C)nn(-c3ccccc3)c2C)C1 (configuration not stated) | x | -1 | 0 | x | x | x | x | x
Cn1cnc(C(=O)N2CCN(c3ccccc3)CC2)c1C(=O)N1CCN(c2ccccc2)CC1 | 59* | -3 | 0 | 54 | x | 16 | 67* | 2
CC12CC(O)C3c4ccc(O)cc4CCC3C1CC/C2=N\O (configuration not stated) | 51* | -1 | 0 | x | 36 | -13 | 1 | 2
Cc1cccc(S(=O)(=O)NNC(=O)Cc2cccn2C)c1 | 58* | 3 | 0 | 31 | -45 | -8 | -2 | 2
CC1(C)CC(N2CCCCC2)=CC(=[N+]2CCCCC2)C1 | 60* | -6 | 0 | 5 | -90 | 25 | 69* | -2
COc1ccc2nc(NC(=O)c3ccc(-c4cccc([N+](=O)[O-])c4)o3)sc2c1 | 53* | x | x | -7 | -6 | 14 | 32* | x
Cc1c(-c2ccnc3cc(C(=O)O)nn23)cnn1C | 49* | 9 | 0 | 0 | 12 | -7 | 32* | 0
O=C(OCc1cn(Cc2c(F)cccc2F)nn1)N1CCCC1 | x | 1 | x | x | x | x | x | x
COc1ccc(-c2nc(CCl)cs2)cc1 | -4 | 5 | 0 | x | -24 | -9 | x | x
CCCCCCn1c(=O)n2n(c1=O)C[C@]1(OC(=O)NCc3ccccc3)CN(S(=O)(=O)c3ccc(C)cc3)C[C@]1(O)C2 | x | 2 | 0 | x | x | x | x | x
C/C(=N\Nc1cccc(C(=O)O)c1)c1cc2ccccc2o1 | -6 | 20 | 0 | 99* | -35 | -7 | x | x
